From PubChem BioAssay
This is a sample that favours compounds with a hit; in the whole collection about 4.3% have one here.
GRIN3A LBD mod = modulates the human NR3A ligand-binding domain. NR3A LBD differential scanning fluorimetry, Tm shift; 0% = protein alone, 100% = glycine-bound protein. AID 1259313. 340,000 compounds, 2.5% hits. Tm shift relative to glycine control, % at 25 µM;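 active = melting temperature shift of at least 10% of the positive control shift, at one fixed dose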
ADAM10 inh = ADAM10 inhibition, QFRET primary screen; O14672; inhibition, % at 7 µM; AID 720582; recombinant ADAM10, EDANS/DABCYL FRET peptide cleavage, 3 h; 370,000 compounds, 0.62% hits;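 active = inhibition above a per-campaign cutoff equal to the mean of compounds falling between control-based bounds plus 3 SD, cut at about 20% in these data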;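 note: 0% = DMSO wells while the 100% control is not disclosed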
ADAM17 inh = inhibitors of human ADAM17. P78536. recombinant ADAM17, EDANS/DABCYL FRET peptide cleavage. inhibition, % at 6.95 µM. 370,000 compounds, 0.83% hits. AID 720648;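 active = inhibition above the mean of compounds lying between control limits plus 3 SD, set per campaign, cut at about 8.5% in these data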;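 note: 0% = DMSO-only wells as the low control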
sPLA2-III inh = Blocks human group III sPLA2 activity | 370,000 compounds, 0.56% hits | Q9NZ20 | inhibition, % at 12.2 µM | QFRET BODIPY PC-A2 liposome hydrolysis, fluorescence;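 active = inhibition above mean plus 3 SD of compounds lying within the high and low control bounds, cut at about 19% in these data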;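 note: 0% = median of test compound wells and 100% = no enzyme DMSO wells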
FAS-TE inh = blocks the thioesterase domain of human fatty acid synthase; 360,000 compounds, 0.67% hits; recombinant FAS-TE, OMFH fluorogenic substrate, fluorescence endpoint; P49327; AID 602261; inhibition, % at 15 µM;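 active = compounds whose normalised, plate-corrected inhibition of enzyme fluorescence in the single-dose primary screen is 50% or more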;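 note: 0% = DMSO with enzyme and 100% = substrate without enzyme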
ADAM10 confirm = human ADAM10 inhibition, confirmation; shares compounds with ADAM10 inh; ADAM10 QFRET peptide cleavage, EDANS fluorescence; inhibition, % at 6.95 µM; 2,100 compounds, 1% hits; AID 743208;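 active = inhibition above about 20% chosen separately for each screening run, limit read from the data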;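 note: 0% = DMSO wells and 100% = marimastat wells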
ADAM17 counter = ADAM17 inhibition, counter-screen for ADAM10 exosite hits; shares compounds with ADAM10 inh; 2,100 compounds, 0.5% hits; inhibition, % at 6.95 µM; ADAM17 QFRET peptide cleavage, EDANS fluorescence;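 active = mean triplicate inhibition above the solvent-only control wells' mean plus 3 SD, cut at about 12% in these data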;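 note: 0% = DMSO wells and 100% = marimastat wells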
Starred values were filed as active, the others as inactive; . = not tested or not shown; ! = not confirmed by another sample.

SMILES	GRIN3A LBD mod	ADAM10 inh	ADAM17 inh	sPLA2-III inh	FAS-TE inh	ADAM10 confirm	ADAM17 counter
Cc1cc(Cl)ccc1NC(=O)CN1CCC(C(O)(c2ccccc2)c2ccccc2)CC1	-14.2	26.2*	8.7*	-17.2	35.1	2.4	1.5
Cc1cc(-c2n[nH]c(=S)n2N=Cc2cccc(Oc3ccccc3)c2)n[nH]1	.	-3.2	-1.4	3.8	.	.	.
Nc1nc(N)c(N=Nc2ccc(Cl)cc2)c(=O)[nH]1	0.6	7.2	-2.2	12.1	-6.6	.	.
NC(=O)c1ccsc1NC(=O)CS(=O)(=O)c1ccccc1	-1.8	83.7*	-0.8	11.5	-7.0	-0.3	0.0
Cc1cc(C)n2nc(SCc3ccccc3)nc2n1	-0.2	22.0*	4.3	7.8	-1.8	0.4	0.3
CC(C)(C)NC(=O)[C@@H]1C[C@@H]2CCCC[C@@H]2CN1C[C@@H](O)[C@H](Cc1ccccc1)NC(=O)[C@H](CC(N)=O)NC(=O)c1ccc2ccccc2n1	-9.3	26.3*!	8.2	-37.5	34.9	1.9	-0.1
Clc1ccccc1C1CC(c2ccccc2)Nc2ncnn21 (configuration not stated)	-0.8	92.3*	-3.5	12.9	4.9	2.3	-0.6
COCCn1cnc2c1c(=O)n(CC(=O)NC1CCCCC1)c(=O)n2Cc1ccccc1	.	8.4	-0.2	-5.6	-4.7	.	.
COC(=O)c1ccc(NCc2c(O)ccc(O)c2Br)cc1Cl	32.2*	40.6*	17.1*	34.4*	8.8	4.0	1.2
COc1cc(NS(=O)(=O)c2ccc(NC(=S)NC(=O)c3cccs3)cc2)nc(OC)n1	-3.3	-6.0	-3.7	2.5	1.5	.	.
C=C(C)c1cccc(C(C)(C)NC(=O)Nc2cc(C)ccc2OC)c1	-4.6	2.3	-0.1	-11.4	16.3	.	.
CC1(C)CC(=O)C=C(Nc2ccccc2NC(=O)c2cccc(F)c2F)C1	.	-3.7	-1.8	4.4	.	.	.
Cc1n[nH]c(=O)nc1Nc1ccc(O)cc1	-0.7	1.5	-2.8	2.2	-6.6	.	.
CN(CC(=O)Nc1cc(Cl)cc(Cl)c1)Cc1cccs1	-7.1	22.3*	0.9	-5.0	23.8	7.5	2.4
Cc1cc(-c2ccc(Br)cc2)n[nH]1	0.3	0.7	0.1	-0.1	-2.3	.	.
COc1ccc(CNC(=O)C2(c3ccc(Cl)cc3)CC2)cc1	-2.2	20.8*	3.5	3.8	9.4	0.0	0.1
